An excerpt weighted towards active compounds, which were near 2.3% of everything screened.
LEDGF integ inh: blockers of LEDGF/p75-dependent integrase strand transfer – biochemical, TR-FRET, high throughput, primary screen; TR-FRET IN-LEDGF/p75 DNA integration, Eu/Cy5; 0.64% of 370,000 active; AID 743269, 2014; HIV-1 integrase (with human LEDGF/p75); inhibition, % at 3.7 µM;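 active = inhibition above the screen-wide mean plus 3 SD, cut at about 13% in these data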;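 note: signal is the Cy5 over europium emission ratio at 671 and 618 nm; 0% = plate median of compound wells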
UHRF1 binding: UHRF1 methylated DNA binding inhibitors, primary screen, counter-screen for MBD2 inhibitor project, biochemical, TR-FRET, human UHRF1, single concentration; UHRF1 binding to methylated oligo; E3 ubiquitin-protein ligase UHRF1 (Homo sapiens), Q96T88; inhibition, % at 4.4 µM; 0.75% of 370,000 active; in the data active = inhibition above about 21%;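 note: UHRF1 SRA domain binding a hemimethylated CpG hairpin DNA probe; 0% = median of test compound wells and 100% = reference inhibitor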
Target sequence (Q96T88 whole entry, looked up, the tested form may be a part): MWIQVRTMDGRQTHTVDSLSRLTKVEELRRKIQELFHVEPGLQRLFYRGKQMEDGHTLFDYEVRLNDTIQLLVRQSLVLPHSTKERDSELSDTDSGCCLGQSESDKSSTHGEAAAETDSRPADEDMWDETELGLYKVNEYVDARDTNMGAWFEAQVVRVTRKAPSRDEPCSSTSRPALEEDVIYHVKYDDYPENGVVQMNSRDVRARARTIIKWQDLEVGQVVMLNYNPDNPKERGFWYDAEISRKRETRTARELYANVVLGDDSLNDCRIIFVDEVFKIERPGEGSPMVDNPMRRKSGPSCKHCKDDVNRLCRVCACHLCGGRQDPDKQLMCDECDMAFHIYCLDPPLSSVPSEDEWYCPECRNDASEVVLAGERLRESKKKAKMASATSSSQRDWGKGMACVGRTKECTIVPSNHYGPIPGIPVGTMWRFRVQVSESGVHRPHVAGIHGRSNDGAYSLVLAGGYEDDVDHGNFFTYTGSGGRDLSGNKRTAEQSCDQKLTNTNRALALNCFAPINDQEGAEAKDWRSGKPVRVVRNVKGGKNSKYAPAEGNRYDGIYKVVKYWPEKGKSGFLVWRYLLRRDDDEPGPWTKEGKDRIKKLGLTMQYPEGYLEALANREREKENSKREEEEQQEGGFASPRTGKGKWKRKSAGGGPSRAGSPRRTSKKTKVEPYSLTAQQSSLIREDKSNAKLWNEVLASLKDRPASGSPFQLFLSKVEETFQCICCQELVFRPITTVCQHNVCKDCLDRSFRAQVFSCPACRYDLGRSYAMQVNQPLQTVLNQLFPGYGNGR
PLC-gamma1 inh: PLC-gamma1 enzyme inhibitors, primary screen, biochemical, fluorescence, purified enzyme | 1-phosphatidylinositol 4,5-bisphosphate phosphodiesterase gamma-1 (Homo sapiens), P19174 | fluorogenic substrate | inhibition, % at 12.2 µM | 0.84% of 370,000 active
PLCb3 inh: human PLC-beta3 inhibitors, primary screen, biochemical, fluorescence; inhibition, % at 12.2 µM; Purified PLC-beta3, fluorogenic substrate; 1-phosphatidylinositol 4,5-bisphosphate phosphodiesterase beta-3 (Homo sapiens), Q01970; 0.18% of 370,000 active; in the data active = inhibition above about 11%;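 note: 0% = median of compound wells on plate and 100% = full blocker control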
MBD2 inh: inhibitors of MBD2 binding to methylated DNA, primary screen, biochemical, TR-FRET, DNA-binding domain, human. MBD2 binding to methylated oligonucleotide. 0.31% of 370,000 active. inhibition, % at 4.4 µM; in the data active = inhibition above about 13%
PLCgamma1 ctr: PLC-gamma1 enzyme inhibitors, counter-screen for PLC-beta3 inhibitor project, biochemical, fluorescence. purified PLC-gamma1, fluorogenic substrate. inhibition, % at 12.3 µM. 3.1% of 3,300 active. shares compounds with PLC-gamma1 inh
PLCbeta3 conf: PLC-beta3 inhibitor confirmation, biochemical, fluorescence, purified enzyme | shares compounds with PLC-gamma1 inh | fluorogenic substrate fluorescence | inhibition, % at 12.3 µM | 1% of 3,300 active; in the data active = inhibition above about 11%
* marks the source's active call; other numbers are inactive results; . = no result shown. Cut-off read from the data, not from the text of the source, unless noted: active = inhibition above about 9.5%; inactive = the rest.

SMILES	LEDGF integ inh	UHRF1 binding	PLC-gamma1 inh	PLCb3 inh	MBD2 inh	PLCgamma1 ctr	PLCbeta3 conf
COc1ccccc1/C=C1\SC(=S)N(CCC(=O)Nc2ccc(C(=O)O)c(O)c2)C1=O	4	-1	8	-2	2	.	.
O=C(ON=C1CCN(c2ccc([N+](=O)[O-])cc2)CC1)c1ccccc1	-1	-2	9.9*	0	-1	-6	-4
Cc1cccc(C)c1N1C(=O)[C@@H]2C(c3ccccc3Cl)=NO[C@@H]2C1=O	1	2	-3	-6	-4	.	.
O=C(CSc1nnc(-c2cccs2)o1)Nc1cccc2ccccc12	0	0	-4	-4	3	.	.
CC(NS(C)(=O)=O)C(c1cccs1)N1CCN(C)CC1 (centres undefined)	6	5	11*	3	5	-4	0
CC1CCCCC1C(=O)N1CCC(Oc2cccnc2)CC1 (centres undefined)	-1	-5	1	2	-4	.	.
CCC1CCCCN1CCCNC(=O)c1cn(C)c2ccc(S(=O)(=O)N3CCOCC3)cc2c1=O (centres undefined)	-4	2	0	-8	4	.	.
O=C(NC(=S)Nc1c(F)cc(F)cc1Br)c1ccc2c(c1)OCCO2	6	2	13*	9	4	-5	-2
CNC(=O)C1Cc2c(-c3cccc(F)c3)ccnc2O1 (centres undefined)	3	3	16*	4	-3	-4	1
Cc1ccc(CSc2nnc(-c3n[nH]c4c3CCC4)n2N)cc1	-3	1	0	-2	4	.	.
Cc1nc2c3cc(F)ccc3n(CCN3CCCCC3)c2s1	-5	7	9.7*	-10	5	-6	0
C[C@]12CCC(O)CC1=CCC1C2CC[C@]2(C)/C(=N\NC(N)=S)CCC12 (some centres undefined)	3	3	12*	-3	-1	-3	-1
CCOC(=O)[C@@]12CCCC=C1N(CCc1ccc(Cl)cc1)C(=O)[C@H]2CC(=O)NCc1cccc(C(F)(F)F)c1	-2	0	0	-3	6	.	.
COc1cc2c(=O)n(Cc3ccccc3)c(=O)n(CC(=O)NCC3CCCO3)c2cc1OC (centres undefined)	-4	-1	0	0	-2	.	.
O=C(COC(=O)CC12CC3CC(CC(Br)(C3)C1)C2)NC(=O)NCc1ccco1	6	5	11*	7	1	-7	-6
CCOC(=O)c1cnn(CCOC(=O)c2cccc(F)c2)c1NC(=O)c1cccc(F)c1	6	-1	12*	7	-6	-6	-3
Cc1cc(C)cc(NC(=O)Nc2cc(-c3ccccc3)nn2C)c1	3	-4	4	-151	-1	.	.
C=CCN1C(=O)[C@@H](CC(=O)NCCC(C)C)[C@]2(C(=O)OC)CCCCC=C12	6	4	5	2	-1	.	.
COc1ccc(OC)c(CC(NC(C)=O)C(=O)NC2CCN(c3c(Cc4ccccc4)c(C)nc4ncnn34)CC2)c1 (centres undefined)	0	19	-3	0	5	.	.
COC(=O)CC1COc2ccccc2N1C(=O)c1cccc(Cl)c1 (centres undefined)	-1	7	-3	1	7	.	.
C=CCN1C(=O)[C@@H](CC(=O)N2CCOCC2)[C@]2(C(=O)OCC)CCCCC/C=C/12	-4	5	1	-1	-2	.	.
CCO/C(C)=N/Oc1cnc2ccccc2c1	-1	-2	-11	-16	1	.	.
COc1ccc(-c2nnc(SCC(=O)N/N=C/c3ccccc3C(=O)O)n2-c2ccccc2)cc1	1	6	14*	3	-3	-1	-2
Cc1cccc(-c2cccc3c4c([nH]c23)[C@@H]2C[C@H](N(C)C(=O)Nc3ccccc3)[C@H]([C@H](C)O)C(=O)N2CC4)c1	7	-1	-46	-62	-6	.	.
CCOC(=O)[C@]12CCCCC/C=C\1N(Cc1ccc(OC)cc1)C(=O)[C@H]2CC(=O)NCCC(C)C	-2	-1	1	2	2	.	.
SMILES	LEDGF integ inh	UHRF1 binding	PLC-gamma1 inh	PLCb3 inh	MBD2 inh	PLCgamma1 ctr	PLCbeta3 conf
COc1ccc(C(=O)ON=C2CCN(c3ccc([N+](=O)[O-])cc3)CC2)cc1	-1	-5	3	3	-8	.	.
Cc1c(Cc2ccccc2)c(=O)oc2c(C)c(OCC(=O)Nc3ccc(C#N)cc3)ccc12	-2	1	-17	-15	5	.	.
CCO[C@H]1OC(C(=O)Nc2ccccc2)=C[C@@H](c2ccc(C(F)(F)F)cc2)[C@@H]1CCCO	1	2	10*	7	-1	-3	4
COc1ccc(S[C@]2(C(=O)N3CCOCC3)CC(=O)N(c3ccc(OC)cc3)[C@@H]2c2ccc(OC)cc2)cc1	7	4	9.7*	2	-1	-5	0
O=[N+]([O-])c1cccc(-c2c(-c3ccccc3)ncc3ccc(F)cc23)c1	-2	3	6	11*	1	-2	-2
Cc1ccc(N(CC(N)=O)C2SC(=O)N(Cc3ccccc3)C2=O)cc1 (centres undefined)	-1	3	9.6*	9	-5	-6	2
Clc1ccc(CNCC2CCCO2)c(Cl)c1 (centres undefined)	4	8	10*	-1	4	0	2
O=C(CSc1nc(=O)n(Cc2ccccn2)c2c1CCC2)Nc1ccc(F)cc1F	3	1	13*	7	-5	-2	1
O=C(Nc1ccc(C(O)(C(F)(F)F)C(F)(F)F)cc1)c1ccc(F)cc1F	-2	0	0	4	4	.	.
O=C(CCc1ccccc1)Oc1ccccc1[N+](=O)[O-]	7	2	13*	9	-6	-8	0
O=C(Nc1ccc(C(F)(F)F)cc1[N+](=O)[O-])O[C@H]1[C@H](Cc2ccccc2)NS(=O)(=O)[C@H]2C[C@@H]3C=C[C@]12O3	2	4	12*	10	1	-2	-1
CSc1nc(N)c(C(=O)NC2CCCCC2)s1	2	2	12*	-3	8	9.6*	5
CCOC(=O)C1NC(=O)CC1c1ccccc1 (centres undefined)	7	2	11*	8	-5	7	3
CNC(=S)N/N=C(\C)c1ccc2c(c1)OCCO2	2	2	15*	5	2	1	0
COc1ccc(C2C(C(=O)Nc3cc(OC)ccc3OC)CCC(=O)N2c2ccc(OC)cc2)cc1 (centres undefined)	-3	0	-1	-1	-1	.	.
O=C(CSc1nc2ccccc2nc1N1CCCCC1)NCc1ccc(Cl)cc1Cl	2	-2	-1	0	-6	.	.

Screening data: PubChem, The Scripps Research Institute Molecular Screening Center
